Assay results published in PubChem BioAssay AID1159580 (chemical genetic matrix, 2015).
Screen size: about 5,500 compounds; about 2,000 (36%) were called active. Another 18% or so got no clear call; they are omitted. Rule as the data show it: active = normalized growth mostly below about 0.91 (no sharp cut-off); inconclusive = no clear call, values can overlap the other calls; inactive = mostly above about 0.92. This is one part of the list.

Assay: chemical genetic growth profiling, strain panel (AID 1159580);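 also: tested at 20 µM; growth read once vehicle control cultures reached saturation at 30 °C; 1 = growth at the plate median or of vehicle wells; lower values mean less growth of the strain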
Settings: growth OD

Measured: normalized growth

CC(N)C(O)c1ccc(O)c(O)c1 (stereo unspecified)
inactive: S. cerevisiae deletion strains, locus YAL013W, strain DEP1, active compounds read low 1 | S. cerevisiae deletion strains, locus YBR021W, strain FUR4, active compounds read low 0.982 | S. cerevisiae deletion strains, locus YBR229C, strain ROT2, active compounds read low 0.98 | S. cerevisiae deletion strains, locus YCL029C, strain bik1, active compounds read low 0.981 | S. cerevisiae deletion strains, locus YDL035C, strain GPR1, active compounds read low 0.988 | S. cerevisiae deletion strains, locus YDL074C, strain BRE1, active compounds read low 1.02 | S. cerevisiae deletion strains, locus YDL101C, strain DUN1, active compounds read low 0.998 | S. cerevisiae deletion strains, locus YDL134C, strain PPH21, active compounds read low 1.01 | S. cerevisiae deletion strains, locus YDL185W, strain tfp1, active compounds read low 0.977 | S. cerevisiae deletion strains, locus YDL192W, strain arf1, active compounds read low 0.973 | S. cerevisiae deletion strains, locus YDR101C, strain arx1, active compounds read low 0.992 | S. cerevisiae deletion strains, locus YDR150W, strain NUM1, active compounds read low 0.999 | S. cerevisiae deletion strains, locus YDR162C, strain NBP2, active compounds read low 1.04 | S. cerevisiae deletion strains, locus YDR318W, strain mcm21, active compounds read low 0.979 | S. cerevisiae deletion strains, locus YDR388W, active compounds read low 0.98 | S. cerevisiae deletion strains, locus YDR502C, strain sam2, active compounds read low 0.999 | S. cerevisiae deletion strains, locus YEL061C, strain CIN8, active compounds read low 0.998 | S. cerevisiae deletion strains, locus YER110C, active compounds read low 0.97 | S. cerevisiae deletion strains, locus YER155C, strain BEM2, active compounds read low 0.994 | S. cerevisiae deletion strains, locus YER167W, strain BCK2, active compounds read low 0.98 | S. cerevisiae deletion strains, locus YGL078C, strain dbp3, active compounds read low 0.994 | S. cerevisiae deletion strains, locus YGL086W, strain mad1, active compounds read low 0.98 | S. cerevisiae deletion strains, locus YGL248W, strain PDE1, active compounds read low 0.991 | S. cerevisiae deletion strains, locus YGR078C, strain PAC10, active compounds read low 1.02 | S. cerevisiae deletion strains, locus YGR135W, strain pre9, active compounds read low 1.01 | S. cerevisiae deletion strains, locus YGR229C, strain SMI1, active compounds read low 1.02 | S. cerevisiae deletion strains, locus YGR252W, strain gcn5, active compounds read low 0.901 | S. cerevisiae deletion strains, locus YHR030C, strain SLT2, active compounds read low 0.99 | S. cerevisiae deletion strains, locus YHR079C, strain IRE1 (second series), active compounds read low 0.976 | S. cerevisiae deletion strains, locus YHR094C, strain hxt1, active compounds read low 0.988 | S. cerevisiae deletion strains, locus YHR129C, strain ARP1, active compounds read low 0.997 | S. cerevisiae deletion strains, locus YHR200W, strain rpn10, active compounds read low 0.971 | S. cerevisiae deletion strains, locus YIL066C, strain RNR3, active compounds read low 0.986 | S. cerevisiae deletion strains, locus YIL073C, strain SPO22, active compounds read low 0.958 | S. cerevisiae deletion strains, locus YIL125W, strain kgd1, active compounds read low 0.988 | S. cerevisiae deletion strains, locus YIR030C, strain dcg1, active compounds read low 0.993 | S. cerevisiae deletion strains, locus YJL095W, strain BCK1, active compounds read low 1.02 | S. cerevisiae deletion strains, locus YJL134W, strain LCB3, active compounds read low 0.993 | S. cerevisiae deletion strains, locus YJL168C, strain set2, active compounds read low 0.984 | S. cerevisiae deletion strains, locus YJL187C, strain SWE1 (second series), active compounds read low 1.01 | S. cerevisiae deletion strains, locus YJR043C, strain POL32, active compounds read low 1.01 | S. cerevisiae deletion strains, locus YJR075W, strain HOC1, active compounds read low 1.01 | S. cerevisiae deletion strains, locus YKL009W, strain mrt4, active compounds read low 0.972 | S. cerevisiae deletion strains, locus YKL068W, active compounds read low 0.991 | S. cerevisiae deletion strains, locus YKL085W, strain MDH1 (second series), active compounds read low 0.98 | S. cerevisiae deletion strains, locus YKL085W, strain MDH1, active compounds read low 0.98 | S. cerevisiae deletion strains, locus YKL190W, strain CNB1, active compounds read low 1 | S. cerevisiae deletion strains, locus YKR001C, strain vps1, active compounds read low 0.993 | S. cerevisiae deletion strains, locus YLR039C, strain RIC1, active compounds read low 1.01 | S. cerevisiae deletion strains, locus YLR058C, strain SHM2, active compounds read low 0.989 | S. cerevisiae deletion strains, locus YLR102C, strain apc9, active compounds read low 0.989 | S. cerevisiae deletion strains, locus YLR262C, strain YPT6, active compounds read low 0.997 | S. cerevisiae deletion strains, locus YLR268W, strain sec22, active compounds read low 1.01 | S. cerevisiae deletion strains, locus YLR330W, strain CHS5, active compounds read low 0.99 | S. cerevisiae deletion strains, locus YLR342W, strain FKS1 (second series), active compounds read low 0.976 | S. cerevisiae deletion strains, locus YLR371W, strain rom2, active compounds read low 0.971 | S. cerevisiae deletion strains, locus YLR418C, strain cdc73, active compounds read low 1.04 | S. cerevisiae deletion strains, locus YML016C, strain PPZ1, active compounds read low 0.991 | S. cerevisiae deletion strains, locus YML032C, strain rad52, active compounds read low 0.971 | S. cerevisiae deletion strains, locus YML124C, strain tub3, active compounds read low 0.983 | S. cerevisiae deletion strains, locus YMR078C, strain ctf18, active compounds read low 0.971 | S. cerevisiae deletion strains, locus YMR223W, strain ubp8, active compounds read low 0.968 | S. cerevisiae deletion strains, locus YMR263W, strain SAP30, active compounds read low 1.02 | S. cerevisiae deletion strains, locus YMR307W, strain GAS1, active compounds read low 0.95 | S. cerevisiae deletion strains, locus YNL067W, strain RPL9B, active compounds read low 1.02 | S. cerevisiae deletion strains, locus YNL128W, strain TEP1, active compounds read low 0.996 | S. cerevisiae deletion strains, locus YNL153C, strain GIM3, active compounds read low 1.03 | S. cerevisiae deletion strains, locus YNL233W, strain BNI4, active compounds read low 1.02 | S. cerevisiae deletion strains, locus YNL250W, strain rad50, active compounds read low 0.978 | S. cerevisiae deletion strains, locus YNL271C, strain bni1, active compounds read low 0.973 | S. cerevisiae deletion strains, locus YNL298W, strain CLA4, active compounds read low 0.982 | S. cerevisiae deletion strains, locus YNL307C, strain MCK1, active compounds read low 0.99 | S. cerevisiae deletion strains, locus YNL322C, strain KRE1, active compounds read low 0.997 | S. cerevisiae deletion strains, locus YNR052C, strain pop2, active compounds read low 0.959 | S. cerevisiae deletion strains, locus YOL006C, strain TOP1, active compounds read low 1.02 | S. cerevisiae deletion strains, locus YOL012C, strain htz1 0.931 | S. cerevisiae deletion strains, locus YOL147C, strain pex11, active compounds read low 0.983 | S. cerevisiae deletion strains, locus YOR061W, strain CKA2, active compounds read low 0.998 | S. cerevisiae deletion strains, locus YOR069W, strain VPS5, active compounds read low 0.991 | S. cerevisiae deletion strains, locus YOR136W, strain idh2, active compounds read low 0.972 | S. cerevisiae deletion strains, locus YOR144C, strain elg1, active compounds read low 0.977 | S. cerevisiae deletion strains, locus YOR184W, strain ser1, active compounds read low 0.971 | S. cerevisiae deletion strains, locus YOR316C, strain cot1, active compounds read low 0.981 | S. cerevisiae deletion strains, locus YPL055C, strain LGE1, active compounds read low 1.03 | S. cerevisiae deletion strains, locus YPL241C, strain CIN2, active compounds read low 1 | S. cerevisiae deletion strains, locus YPR119W, strain clb2, active compounds read low 0.995 | S. cerevisiae deletion strains, locus YPR141C, strain kar3, active compounds read low 0.976 | S. cerevisiae deletion strains, locus YPR163C, strain tif3, active compounds read low 0.987 | S. cerevisiae deletion strains, locus YPR167C, strain met16, active compounds read low 0.986 | S. cerevisiae deletion strains, strain wtn01, active compounds read low 1.01 | S. cerevisiae strains, strain wild type, active compounds read low 0.994
